# Assay results published in PMC11006913.
# Where a chain is given by its changes, count along the chain named.
# Target: PROP1 (Homo sapiens, UniProt O75360 56-141)
# Assay: PBM; 200 nM protein, PBS
# Conditions: dsDNA, one strand shown
# PROP1 (Homo sapiens, UniProt O75360 56-141), sequence (O75360 56-141): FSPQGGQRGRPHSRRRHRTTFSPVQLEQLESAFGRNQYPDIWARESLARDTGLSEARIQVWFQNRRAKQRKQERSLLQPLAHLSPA
row,Sequence,binding signal
1,GCCAGGGC,"6.61 upbm affinity estimate (log intensity, higher = more binding, comparable within an allelic series)"

# Target: T1, SIX6 (Homo sapiens, UniProt O95475 114-200)
# T1 sequence: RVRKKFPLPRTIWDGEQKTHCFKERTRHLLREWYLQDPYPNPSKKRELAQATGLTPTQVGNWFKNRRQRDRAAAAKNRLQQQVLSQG
# Assay: PBM; 200 nM protein, PBS
# Conditions: dsDNA, one strand shown
row,Sequence,binding signal
1,ATGATATG,"11.1 upbm affinity estimate (log intensity, higher = more binding, comparable within an allelic series)"
2,GGCGGAAC,"8.77 upbm affinity estimate (log intensity, higher = more binding, comparable within an allelic series)"
3,AATGATAC,"11.2 upbm affinity estimate (log intensity, higher = more binding, comparable within an allelic series)"
4,GCGCGCCC,"8.8 upbm affinity estimate (log intensity, higher = more binding, comparable within an allelic series)"
5,GCTTGGCC,"8.89 upbm affinity estimate (log intensity, higher = more binding, comparable within an allelic series)"
6,CAAGGCCC,"8.89 upbm affinity estimate (log intensity, higher = more binding, comparable within an allelic series)"

# Target: PROP1 (Homo sapiens, UniProt O75360 56-141, R99H)
# Assay: PBM; 200 nM protein, PBS
# Conditions: dsDNA, one strand shown
# PROP1 (Homo sapiens, UniProt O75360 56-141, R99H), sequence (O75360 56-141 R99H): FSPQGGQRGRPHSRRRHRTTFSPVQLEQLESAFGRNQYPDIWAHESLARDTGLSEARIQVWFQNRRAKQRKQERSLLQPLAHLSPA
row,Sequence,binding signal
1,CCCGGACG,"6.67 upbm affinity estimate (log intensity, higher = more binding, comparable within an allelic series)"
2,GCTTGGCC,"6.63 upbm affinity estimate (log intensity, higher = more binding, comparable within an allelic series)"
3,GCCAGGGC,"6.73 upbm affinity estimate (log intensity, higher = more binding, comparable within an allelic series)"

# Target: VAX1 (Homo sapiens, UniProt Q5SQQ9 86-172)
# Assay: PBM; 200 nM protein, PBS
# Conditions: dsDNA, one strand shown
# VAX1 (Homo sapiens, UniProt Q5SQQ9 86-172), sequence (Q5SQQ9 86-172): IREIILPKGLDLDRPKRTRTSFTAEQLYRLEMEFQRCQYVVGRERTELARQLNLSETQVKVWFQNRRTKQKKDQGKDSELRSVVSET
row,Sequence,binding signal
1,CACGGGGG,"7.17 upbm affinity estimate (log intensity, higher = more binding, comparable within an allelic series)"
2,CCGGGAGG,"7.03 upbm affinity estimate (log intensity, higher = more binding, comparable within an allelic series)"
3,GGGGTACC,"7.1 upbm affinity estimate (log intensity, higher = more binding, comparable within an allelic series)"
4,CGAGCGAC,"7.11 upbm affinity estimate (log intensity, higher = more binding, comparable within an allelic series)"
5,CCCCTCGG,"7.12 upbm affinity estimate (log intensity, higher = more binding, comparable within an allelic series)"
6,GCCAGGGC,"7.25 upbm affinity estimate (log intensity, higher = more binding, comparable within an allelic series)"
7,CAAGGCCC,"7.02 upbm affinity estimate (log intensity, higher = more binding, comparable within an allelic series)"

# Target: ALX3 (Homo sapiens, UniProt O95076 139-225, L168Q)
# Assay: PBM; 200 nM protein, PBS
# Conditions: dsDNA, one strand shown
# ALX3 (Homo sapiens, UniProt O95076 139-225, L168Q), sequence (O95076 139-225 L168Q): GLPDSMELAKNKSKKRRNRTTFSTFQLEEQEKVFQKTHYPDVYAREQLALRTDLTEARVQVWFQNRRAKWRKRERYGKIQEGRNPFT
row,Sequence,binding signal
1,GCCGCAGC,"7.75 upbm affinity estimate (log intensity, higher = more binding, comparable within an allelic series)"
2,CGAGCGAC,"7.78 upbm affinity estimate (log intensity, higher = more binding, comparable within an allelic series)"
3,GACCCAGC,"7.85 upbm affinity estimate (log intensity, higher = more binding, comparable within an allelic series)"

# Target: T2, SIX6 (Homo sapiens, UniProt O95475 114-200, T165I)
# T2 sequence: T1 sequence with T52I
# Assay: PBM; 200 nM protein, PBS
# Conditions: dsDNA, one strand shown
row,Sequence,binding signal
1,ATGATATG,"11.1 upbm affinity estimate (log intensity, higher = more binding, comparable within an allelic series)"
2,GGCGGAAC,"8.82 upbm affinity estimate (log intensity, higher = more binding, comparable within an allelic series)"
3,AATGATAC,"11.3 upbm affinity estimate (log intensity, higher = more binding, comparable within an allelic series)"
4,GCGCGCCC,"8.71 upbm affinity estimate (log intensity, higher = more binding, comparable within an allelic series)"
5,GCTTGGCC,"8.91 upbm affinity estimate (log intensity, higher = more binding, comparable within an allelic series)"
6,CAAGGCCC,"8.88 upbm affinity estimate (log intensity, higher = more binding, comparable within an allelic series)"

# Target: HOXD13 (Homo sapiens, UniProt P35453 263-343, T313A)
# Assay: PBM; 200 nM protein, PBS
# Conditions: dsDNA, one strand shown
# HOXD13, sequence (P35453 263-343 T313A): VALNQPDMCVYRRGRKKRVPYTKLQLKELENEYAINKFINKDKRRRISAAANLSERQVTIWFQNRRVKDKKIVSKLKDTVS
row,Sequence,binding signal
1,CCCCCTGC,"9.34 upbm affinity estimate (log intensity, higher = more binding, comparable within an allelic series)"
2,AGAGGGGC,"9.59 upbm affinity estimate (log intensity, higher = more binding, comparable within an allelic series)"
3,CCCCTCCC,"9.62 upbm affinity estimate (log intensity, higher = more binding, comparable within an allelic series)"

# Target: HOXB9 (Homo sapiens, UniProt P17482 171-250, R186Q)
# Assay: PBM; 200 nM protein, PBS
# Conditions: dsDNA, one strand shown
# HOXB9, sequence (P17482 171-250 R186Q): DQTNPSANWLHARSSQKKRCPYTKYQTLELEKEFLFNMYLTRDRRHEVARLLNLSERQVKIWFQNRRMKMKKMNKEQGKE
row,Sequence,binding signal
1,GCCGCAGC,"8.46 upbm affinity estimate (log intensity, higher = more binding, comparable within an allelic series)"
2,CACGGGGG,"8.26 upbm affinity estimate (log intensity, higher = more binding, comparable within an allelic series)"
3,GCGCGCCC,"8.61 upbm affinity estimate (log intensity, higher = more binding, comparable within an allelic series)"
4,AGAGGGGC,"8.41 upbm affinity estimate (log intensity, higher = more binding, comparable within an allelic series)"
5,GCCATTAA,"12 upbm affinity estimate (log intensity, higher = more binding, comparable within an allelic series)"
6,CCCGGACG,"8.54 upbm affinity estimate (log intensity, higher = more binding, comparable within an allelic series)"
7,CGAGCGAC,"8.41 upbm affinity estimate (log intensity, higher = more binding, comparable within an allelic series)"
8,GACCCAGC,"8.49 upbm affinity estimate (log intensity, higher = more binding, comparable within an allelic series)"
9,CTCCCGAG,"8.44 upbm affinity estimate (log intensity, higher = more binding, comparable within an allelic series)"
10,CCATTAAC,"11.6 upbm affinity estimate (log intensity, higher = more binding, comparable within an allelic series)"

# Target: HOXC9 (Homo sapiens, UniProt P31274 178-260, R222W)
# Assay: PBM; 200 nM protein, PBS
# Conditions: dsDNA, one strand shown
# HOXC9, sequence (P31274 178-260 R222W): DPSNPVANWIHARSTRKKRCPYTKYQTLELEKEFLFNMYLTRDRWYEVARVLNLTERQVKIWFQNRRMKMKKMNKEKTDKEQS
row,Sequence,binding signal
1,CCGGGAGG,"9.7 upbm affinity estimate (log intensity, higher = more binding, comparable within an allelic series)"
2,CCCCATGC,"9.63 upbm affinity estimate (log intensity, higher = more binding, comparable within an allelic series)"
3,GGCACCAC,"9.76 upbm affinity estimate (log intensity, higher = more binding, comparable within an allelic series)"
4,CGGAGGGA,"9.69 upbm affinity estimate (log intensity, higher = more binding, comparable within an allelic series)"
5,GGGGTACC,"9.69 upbm affinity estimate (log intensity, higher = more binding, comparable within an allelic series)"
6,GCCATTAA,"10.9 upbm affinity estimate (log intensity, higher = more binding, comparable within an allelic series)"
7,CTGGGACC,"9.65 upbm affinity estimate (log intensity, higher = more binding, comparable within an allelic series)"
8,CCGTCCGC,"9.54 upbm affinity estimate (log intensity, higher = more binding, comparable within an allelic series)"
9,CGAGCGAC,"9.73 upbm affinity estimate (log intensity, higher = more binding, comparable within an allelic series)"
10,CCCCTCCC,"9.53 upbm affinity estimate (log intensity, higher = more binding, comparable within an allelic series)"
11,GCTTGGCC,"9.69 upbm affinity estimate (log intensity, higher = more binding, comparable within an allelic series)"
12,CCCCTCGG,"9.5 upbm affinity estimate (log intensity, higher = more binding, comparable within an allelic series)"
13,AGTTAATG,"10.8 upbm affinity estimate (log intensity, higher = more binding, comparable within an allelic series)"
14,CGGGCACG,"9.66 upbm affinity estimate (log intensity, higher = more binding, comparable within an allelic series)"
15,CCCCCTGA,"9.33 upbm affinity estimate (log intensity, higher = more binding, comparable within an allelic series)"
16,CCATTAAC,"11 upbm affinity estimate (log intensity, higher = more binding, comparable within an allelic series)"

# Target: ALX3 (Homo sapiens, UniProt O95076 139-225, L168V)
# Assay: PBM; 200 nM protein, PBS
# Conditions: dsDNA, one strand shown
# ALX3 (Homo sapiens, UniProt O95076 139-225, L168V), sequence (O95076 139-225 L168V): as the sequence (O95076 139-225 L168Q) above, with Q30V counted along it
row,Sequence,binding signal
1,GCCGCAGC,"7.74 upbm affinity estimate (log intensity, higher = more binding, comparable within an allelic series)"
2,CGAGCGAC,"7.74 upbm affinity estimate (log intensity, higher = more binding, comparable within an allelic series)"
3,GACCCAGC,"7.79 upbm affinity estimate (log intensity, higher = more binding, comparable within an allelic series)"

# Target: PROP1 (Homo sapiens, UniProt O75360 56-141, F88S)
# Assay: PBM; 200 nM protein, PBS
# Conditions: dsDNA, one strand shown
# PROP1 (Homo sapiens, UniProt O75360 56-141, F88S), sequence (O75360 56-141 F88S): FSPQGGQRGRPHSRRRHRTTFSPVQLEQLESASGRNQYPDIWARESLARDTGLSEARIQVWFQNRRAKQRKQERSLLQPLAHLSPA
row,Sequence,binding signal
1,CCCGGACG,"6.37 upbm affinity estimate (log intensity, higher = more binding, comparable within an allelic series)"
2,GCTTGGCC,"6.65 upbm affinity estimate (log intensity, higher = more binding, comparable within an allelic series)"
3,GCCAGGGC,"6.44 upbm affinity estimate (log intensity, higher = more binding, comparable within an allelic series)"

# Target: MSX2 (Homo sapiens, UniProt P35548 130-214, F161Y)
# Assay: PBM; 200 nM protein, PBS
# Conditions: dsDNA, one strand shown
# MSX2, sequence (P35548 130-214 F161Y): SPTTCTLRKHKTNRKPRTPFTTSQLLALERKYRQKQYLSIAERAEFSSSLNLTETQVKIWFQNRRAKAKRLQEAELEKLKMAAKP
row,Sequence,binding signal
1,GCGCGCCC,"9.62 upbm affinity estimate (log intensity, higher = more binding, comparable within an allelic series)"
2,CCCGGACG,"9.4 upbm affinity estimate (log intensity, higher = more binding, comparable within an allelic series)"
3,GCCAGGGC,"9.44 upbm affinity estimate (log intensity, higher = more binding, comparable within an allelic series)"

# Target: VAX1 (Homo sapiens, UniProt Q5SQQ9 86-172, T142I)
# Assay: PBM; 200 nM protein, PBS
# Conditions: dsDNA, one strand shown
# VAX1 (Homo sapiens, UniProt Q5SQQ9 86-172, T142I), sequence (Q5SQQ9 86-172 T142I): as the sequence (Q5SQQ9 86-172) above, with T57I counted along it
row,Sequence,binding signal
1,CACGGGGG,"7.14 upbm affinity estimate (log intensity, higher = more binding, comparable within an allelic series)"
2,CCGGGAGG,"7.12 upbm affinity estimate (log intensity, higher = more binding, comparable within an allelic series)"
3,GGGGTACC,"7.26 upbm affinity estimate (log intensity, higher = more binding, comparable within an allelic series)"
4,CGAGCGAC,"7.15 upbm affinity estimate (log intensity, higher = more binding, comparable within an allelic series)"
5,CCCCTCGG,"7.07 upbm affinity estimate (log intensity, higher = more binding, comparable within an allelic series)"
6,GCCAGGGC,"7.16 upbm affinity estimate (log intensity, higher = more binding, comparable within an allelic series)"
7,CAAGGCCC,"7.07 upbm affinity estimate (log intensity, higher = more binding, comparable within an allelic series)"

# Target: HOXA2 (Homo sapiens, UniProt O43364 129-215, Y150S)
# Assay: PBM; 200 nM protein, PBS
# Conditions: dsDNA, one strand shown
# HOXA2, sequence (O43364 129-215 Y150S): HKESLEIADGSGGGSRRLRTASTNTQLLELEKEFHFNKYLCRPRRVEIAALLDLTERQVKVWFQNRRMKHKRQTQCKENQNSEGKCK
row,Sequence,binding signal
1,CACGGGGG,"10.4 upbm affinity estimate (log intensity, higher = more binding, comparable within an allelic series)"
2,CCCCTCGG,"10.4 upbm affinity estimate (log intensity, higher = more binding, comparable within an allelic series)"
3,GCCAGGGC,"10.4 upbm affinity estimate (log intensity, higher = more binding, comparable within an allelic series)"
4,CCATTAAC,"10.7 upbm affinity estimate (log intensity, higher = more binding, comparable within an allelic series)"

# Target: HOXA7 (Homo sapiens, UniProt P31268 116-202, W177C)
# Assay: PBM; 200 nM protein, PBS
# Conditions: dsDNA, one strand shown
# HOXA7, sequence (P31268 116-202 W177C): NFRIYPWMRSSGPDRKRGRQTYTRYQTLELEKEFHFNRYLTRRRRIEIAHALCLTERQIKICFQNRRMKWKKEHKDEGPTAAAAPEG
row,Sequence,binding signal
1,GCCATTAA,"8.78 upbm affinity estimate (log intensity, higher = more binding, comparable within an allelic series)"
2,CCCGGACG,"8.37 upbm affinity estimate (log intensity, higher = more binding, comparable within an allelic series)"
3,CCATTAAC,"8.86 upbm affinity estimate (log intensity, higher = more binding, comparable within an allelic series)"

# Target: HOXA4 (Homo sapiens, UniProt Q00056 201-287, W262F)
# Assay: PBM; 200 nM protein, PBS
# Conditions: dsDNA, one strand shown
# HOXA4, sequence (Q00056 201-287 W262F): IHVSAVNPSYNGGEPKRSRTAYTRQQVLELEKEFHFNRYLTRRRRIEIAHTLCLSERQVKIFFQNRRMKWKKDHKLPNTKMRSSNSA
row,Sequence,binding signal
1,CCCCCTGC,"9.59 upbm affinity estimate (log intensity, higher = more binding, comparable within an allelic series)"
2,CGGAGGGA,"9.79 upbm affinity estimate (log intensity, higher = more binding, comparable within an allelic series)"
3,GGGAGGAC,"9.92 upbm affinity estimate (log intensity, higher = more binding, comparable within an allelic series)"
4,AGTTAATG,"11.4 upbm affinity estimate (log intensity, higher = more binding, comparable within an allelic series)"
5,GCCAGGGC,"9.81 upbm affinity estimate (log intensity, higher = more binding, comparable within an allelic series)"
6,CCAGGGCC,"9.73 upbm affinity estimate (log intensity, higher = more binding, comparable within an allelic series)"
7,CCATTAAC,"11.5 upbm affinity estimate (log intensity, higher = more binding, comparable within an allelic series)"
8,CCCTTCCG,"10 upbm affinity estimate (log intensity, higher = more binding, comparable within an allelic series)"
